Assay outcomes (PubChem BioAssay)
Gal4-VP16 FLuc: inhibits Gal4-VP16 luciferase reporter, ROR gamma counter-screen; Drosophila S2 Gal4-VP16 UAS-luciferase, luminescence, 20 h; Potency, µM (series often up to 53.6 µM), without a hit: at the top dose activity, negative = inhibition, actives largely listed as inhibitors; hit rate 3.5% among 310,000;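 note: Gal4-VP16 expression switched on by copper sulfate through the metallothionein promoter; potency is the fitted concentration of half-maximal effect; nearly all actives have a fitted effect of over 50% in size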
RORgamma inh: ROR gamma (mouse) transcription inhibition; Drosophila S2 Gal4-RORgamma UAS-luciferase reporter, 20 h; P51450; hit rate 5.4% among 310,000; Potency, µM (top dose mostly 53.6 µM), inactives show top-dose activity change, negative = inhibition, most hits filed as inhibitors; note: potency is the fitted concentration of half-maximal effect; nearly all actives have a fitted effect of over 60% in size
Target sequence (P51450 whole entry, looked up, the tested form may be a part): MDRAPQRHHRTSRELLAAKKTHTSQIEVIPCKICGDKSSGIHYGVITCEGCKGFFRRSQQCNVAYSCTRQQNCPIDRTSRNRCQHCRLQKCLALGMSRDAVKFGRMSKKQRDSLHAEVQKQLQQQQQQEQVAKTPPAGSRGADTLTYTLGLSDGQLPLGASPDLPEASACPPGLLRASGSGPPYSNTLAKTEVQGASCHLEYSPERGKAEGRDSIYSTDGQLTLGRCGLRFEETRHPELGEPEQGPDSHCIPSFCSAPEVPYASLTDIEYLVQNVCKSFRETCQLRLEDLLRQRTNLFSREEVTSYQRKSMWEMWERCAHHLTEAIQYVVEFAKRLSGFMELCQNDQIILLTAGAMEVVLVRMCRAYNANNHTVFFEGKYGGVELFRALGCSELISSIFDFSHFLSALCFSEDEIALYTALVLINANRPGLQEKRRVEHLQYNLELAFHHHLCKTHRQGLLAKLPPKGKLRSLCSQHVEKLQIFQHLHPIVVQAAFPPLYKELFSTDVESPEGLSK
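Schneider cells (Drosophila), stable Gal4 DBD–ROR gamma + UAS-luc; 1 hr cmpd preincubation; Cu2+ induction 700 uM final; 20 hr ambient; luminescence.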
TDP1 cell CPT: DT40-hTDP1 cell growth loss with CPT. chicken DT40 Tdp1-/-;hTDP1 cells + 20 nM CPT, ATP luminescence, 48 h. Potency, µM (highest dose often 46.2 µM), inactives show at the top dose activity change, negative = growth inhibition, most hits filed as inhibitors. hit rate 12% among 420,000. AID 686979; note: potency is the fitted concentration of half-maximal effect; nearly all actives have a fitted effect of over 55% in size
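Chicken DT40 Tdp1-/- cells stably complemented with human TDP1 were seeded at 400 cells/well in medium containing 20 nM camptothecin, exposed to pin-transferred compounds, and grown at 37 °C for at least 48 hr. Viability was read as ATP luminescence.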
IL1B secr inh: blocks inflammasome-driven IL-1 beta release; THP-1 LPS/ATP IL-1B secretion, AlphaLISA, 16 h; stronger effect = lower value; activity change, % at 57.5 µM; hit rate 4.7% among 360,000; AID 743279; in the data active = activity change below about -50%; inconclusive = mostly about -30% to -49%
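THP-1 cells pretreated 1 hr with compounds (up to 57.5 uM final), then stimulated with LPS (250 ng/mL final) plus ATP (1.25 mM final); secreted IL-1B measured by AlphaLISA after 16 hr, decreased signal indicating inhibition.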
LDHA block: LDHA (human) enzyme inhibition | activity change, % (values are at about 110 or 230 µM) | P00338 | hit rate 0.15% among 480,000 | purified LDHA, NADH/diaphorase-resazurin fluorescence; stronger effect = lower value; in the data active = activity change below about -30%; inconclusive = mostly about -25% to -30%;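 note: plate controls were DMSO wells for no effect and wells without enzyme for full effect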
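Remaining NADH was detected by diaphorase (0.133 mg/mL) converting 37 µM resazurin to fluorescent resorufin, read at 0 and 20 minutes. The preceding 5-minute room-temperature reaction used 2 nM LDHA, 0.2 mM sodium pyruvate and 0.06 mM NADH at pH 7.4.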
DT40 TDP1 no CPT: qHTS for Inhibitors of human tyrosyl-DNA phosphodiesterase 1 (TDP1): qHTS in cells in absence of CPT. DT40 Tdp1-/- hTDP1 cells, no CPT, ATP luminescence, 48 h. Potency, µM (highest dose often 46.2 µM), for the others: top-dose activity change, negative = growth inhibition, hits mostly inhibitors. hit rate 15% among 420,000; note: potency is the fitted concentration of half-maximal effect; nearly all actives have a fitted effect of over 55% in size
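No-CPT arm: Tdp1-/-;hTDP1 DT40 cells (400/well) plus compounds, incubated ≥48 hr at 37 °C. Readout CellTiter-Glo luminescence.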
Active calls of the source: *; ? = inconclusive; · = no result given; [ ] = remark or other dose. Hits are enriched below; roughly 18% of the tested compounds scored in any of these assays. Unless noted, calls come from the whole dose curve; as a rule, active = well fitted curve in the direction sought with a large enough effect; inconclusive = small, poorly fitted or top-dose-only effect, or another doubt; inactive = no such curve, though single readings can be large; an effect the other way counts as inactive or inconclusive. Unless noted, % is set by controls: 0 for no effect and ±100 for the full control effect.

SMILES | Gal4-VP16 FLuc | RORgamma inh | TDP1 cell CPT | IL1B secr inh | LDHA block | DT40 TDP1 no CPT
Cc1cc(C)c(C)c(S(=O)(=O)N2CCN(C(=O)Cc3c(C)nn(C)c3C)CC2)c1C | · | · | · | · | -1 | ·
CCOC(=O)C1CCN(Cc2cc(=O)oc3cc(C)c(Cl)cc23)CC1 | 1% | 3% | ? | 10 | -5 | 23µM*
CCOC(=O)N1CCN(c2nc3ccccn3c(=O)c2C=O)CC1 | 2% | 14% | 15µM* | -25 | 0 | ?
CN(CC(=O)Nc1ccccc1Cl)C(=O)COC(=O)Cc1c(F)cccc1Cl | ? | 10µM* | -2% | -23 | -1 | 12%
Cc1cccc(CSc2nnc(CCCOc3ccc(Cl)cc3Cl)n2C)c1 | · | · | · | · | 8 | ·
COc1ccc(Nc2c(-c3ccc(F)cc3)nc3nc(C)cc(C)n23)cc1 | · | · | 10µM* | -26 | 3 | 16µM*
O=C(Cn1nc(-c2ccccc2)c2ccccc2c1=O)Nc1cccc(O)c1 | -3% | 15% | 0% | -52* | 10 | -23%
CC(C)c1ccc(NC(=O)N2CCN(c3ccc(Cl)c(Cl)c3)CC2)cc1 | · | · | ? | · | 2 | 0.92µM*
COc1ccc(OCCN(C)CC(=O)Nc2c(C)cccc2C)cc1 | 1% | -1% | ? | 7 | -12 | 23µM*
CCN1CCN(Cc2ccc(NC(=O)c3ccc(C)c(NC(=O)c4cncc(-c5cccs5)c4)c3)cc2C(F)(F)F)CC1 | · | · | 2.3µM* | -110* | -3 | 1.6µM*
Cc1c(-c2ccc(Cl)cc2)c(=O)oc2cc(OC(=O)N3CCOCC3)ccc12 | · | · | · | · | 6 | ·
Cn1ccc2c(C(=O)Nc3ccc(C(N)=O)cc3)cccc21 | · | · | · | · | 0 | ·
O=C(O)CN1CCC(CO)CC1 | · | · | · | · | -4 | ·
Cc1c(CCNC(=O)c2ccc(C(C)(C)C)cc2)sc2nc(-c3ccc(F)cc3)nn12 | · | · | 15µM* | · | -3 | 13µM*
CCN(CC)S(=O)(=O)c1ccc(/C(O)=C(\C#N)c2nc3ccccc3n2C)cc1 | 5.6µM* | 2.8µM* | ? | ? | -16 | ?
Cc1ccc(-c2cc(C(F)(F)C(F)F)[nH]n2)cc1 | · | · | · | · | 17 | ·
CC1(C)CC(=O)C2=C(C1)NC(=O)CC2c1ccc(OCc2ccccc2)cc1 (configuration not stated) | · | · | · | · | 8 | ·
CCOC(=O)c1c(C)oc2ncn(Cc3noc(-c4cccs4)n3)c(=O)c12 | · | · | · | · | -4 | ·
O=C(COc1ccc(F)cc1)N1c2ccccc2CCc2ccccc21 | -12% | 41% | ? | -19 | 1 | 18µM*
CN1CCN(NC(=O)CN2C(=O)/C(=C/c3ccccc3F)SC2=S)CC1 | 5% | 0.22µM* | · | · | · | ·
CC(C)Cc1nc(SCc2cccnc2)c2c(=O)n(C)c(=O)n(C)c2n1 | -3% | 16% | 18µM* | -16 | -5 | ?
COc1ccccc1Nc1nn2c(=O)c3ccc(C(=O)NCCc4ccccc4)cc3nc2s1 | · | · | 2.3µM* | · | -8 | 2.9µM*
CCc1ccc2oc(C(=O)NCc3ccc(C)cc3)cc(=O)c2c1 | · | · | · | · | -1 | ·
COC(=O)c1ccc(N2C(=O)CC(Sc3n[nH]c(C)n3)C2=O)cc1 (configuration not stated) | ? | ? | 2.1µM* | 15 | 5 | 5.2µM*
CCC(=O)Nc1ccc2oc(-c3cccc(C)c3)nc2c1 | 2.2µM* | 0.79µM* | 7.3µM* | -21 | 15 | 5.8µM*
SMILES | Gal4-VP16 FLuc | RORgamma inh | TDP1 cell CPT | IL1B secr inh | LDHA block | DT40 TDP1 no CPT
Cc1c(C(=O)N(Cc2ccc(Cl)cc2)CC2CCCO2)oc2ccc(F)cc12 (configuration not stated) | · | · | ? | · | -1 | 15µM*
COC(=O)c1ccc(C2C(c3ccccc3)=C(O)C(=O)N2Cc2ccc(F)cc2)cc1 (configuration not stated) | · | · | · | · | 4 | ·
Cc1sc2ncnc(SC(C)C(=O)N3c4ccccc4Sc4ccccc43)c2c1C (configuration not stated) | 4% | -15% | 21µM* | -23 | -8 | 23µM*
CC(C)CC(=O)Nc1ccc(-c2cn3ccsc3n2)cc1 | ? | ? | ? | 20 | -1 | ?
CN(C)C(=O)CNS(=O)(=O)c1cccc(F)c1 | · | · | · | · | -9 | ·
CCc1c(C)nc2n(c1=O)CN(CCCN(C)C)CN2c1ccccc1OC | · | · | · | · | 5 | ·
Cc1ccc(C)c(C(=O)Nc2ccc(-c3nc4ccccc4s3)cc2)c1 | · | · | · | · | 3 | ·
NNCCc1ccccc1F | · | · | · | · | -1 | ·
Cc1occc1-c1nnc(SCC(=O)c2cc(C)n(C3CC3)c2C)n1-c1ccccc1 | · | · | · | · | -12 | ·
Cc1cc(C)c(CN2CCN(C(=O)Cn3ccc(N)nc3=O)CC2)c(C)c1 | · | · | -13% | 36 | -5 | -16%
O=C(CNC(=O)c1ccc2c(c1)OCO2)Nc1ccc2c(c1)-c1ccccc1C2 | · | · | · | · | 4 | ·
CCN(CC)S(=O)(=O)c1ccc(C)c(NC(=O)CNc2cccc(S(=O)(=O)N3CCCC3)c2)c1 | · | · | 18µM* | 3 | -1 | 13µM*
COc1ccc(-c2csc(NC(=O)c3c(OC)cccc3OC)n2)cc1 | -3% | 0% | -30% | -18 | 0 | ?
O=C(COc1ccc(Br)cc1Cl)NCCCN1CCOCC1 | 0% | 12% | -30% | 0 | -2 | 4%
Cc1nc2ccccc2n1CC(=O)NC(C)C1CC2CCC1C2 (configuration not stated) | ? | ? | 1.5µM* | 0 | 0 | 0.92µM*
Cc1nn(-c2ccc(C(=O)NC3CCCC3)cc2)c(NC(=O)C2CC2)c1-c1ccccc1 | · | · | · | · | 2 | ·
COc1ccc(NC(=O)Nc2cc(C(=O)NCc3ccc(C)cc3)ccc2N2CCCC2)cc1 | · | · | -10% | · | -7 | -9%
Cc1ccc(S(=O)(=O)N(C)C[C@H]2Oc3cc(C#CC4CCCC4)ccc3S(=O)(=O)N([C@H](C)CO)C[C@H]2C)cc1 | · | · | 18µM* | -2 | 4 | 18µM*
